Data taken from PubChem BioAssay (EPA / NIEHS).
Inconclusive results are not listed. Activity calls are given as the source filed them. How the source made its calls: active means hit-call score of the fitted dose curve at least 0.9, where 1 is the maximum; inconclusive means response in the unintended direction; inactive means score below 0.9.

Columns and labels:
[1] = biological target: sheep Cyclooxygenase-2 (Cox2), PTGS2 (gene 443460) (UniProt P79208); assay: NVS_ENZ_oCOX2: NovaScreen (NVS) Enzymatic Assay for sheep Cyclooxygenase-2 (Cox2) (AID 2283231)
Outline: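 Enzyme extracted from ovine placenta tested cell-free; activity read colorimetrically by absorbance 0.66 hour after dosing. Primary screen in duplicate at 25 uM; hits rerun as concentration series to 50 uM, loss of signal versus DMSO baseline.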

[2] = biological target: human Adenosine A1 Receptor (AdoRA1), ADORA1 (gene 134) (UniProt P30542); assay: NVS_GPCR_hAdoRA1: NovaScreen (NVS) G Protein-Coupled Receptor Assay for human Adenosine A1 Receptor (AdoRA1) (AID 2283254)
Outline: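 Radioligand competition binding on human cortical membranes, 1 h after compound addition; bound radioactivity read by filtration and scintillation counting. Loss of signal versus DMSO baseline scored as displacement; primary screen duplicate at 25 uM, actives retested in concentration series.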

[3] = biological target: human Vascular Endothelial Growth Factor Receptor 1 (VEGFR1), FLT1 (gene 2321) (UniProt P17948); assay: NVS_ENZ_hVEGFR1: NovaScreen (NVS) Enzymatic Assay for human Vascular Endothelial Growth Factor Receptor 1 (VEGFR1) (AID 2283226)
Outline: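 Kinase activity of recombinant human VEGFR1 was read by fluorescence after electrophoretic separation of product from substrate, 1 h post-dosing; initial duplicate single-point testing at 25 uM, followed by concentration-series follow-up, with DMSO as baseline.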

[4] = biological target: human Vascular Endothelial Growth Factor Receptor 3 (VEGFR3), FLT4 (gene 2324) (UniProt P35916); assay: NVS_ENZ_hVEGFR3: NovaScreen (NVS) Enzymatic Assay for human Vascular Endothelial Growth Factor Receptor 3 (VEGFR3) (AID 2283229)
Outline: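 Chemicals first run in duplicate at 25 uM, with actives re-tested in concentration series to a top of 50 uM. Recombinant VEGFR3 activity measured after 1 h via fluorescence with mobility-shift product separation; inhibition fitted relative to DMSO.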

[5] = biological target: sheep Cyclooxygenase-1 (Cox1), PTGS1 (gene 443551) (UniProt P05979); assay: NVS_ENZ_oCOX1: NovaScreen (NVS) Enzymatic Assay for sheep Cyclooxygenase-1 (Cox1) (AID 2283239);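 further: actives reduce cyclooxygenase activity so potencies are for inhibitors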
Outline: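 Ovine seminal vesicle extract; absorbance (colorimetric) enzyme read-out at 0.66 h post-dose. Primary: single conc 25 uM, duplicate. Follow-up: concentration series on actives. Activity = signal loss vs DMSO baseline.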

[6] = biological target: guinea pig Opioid, Kappa 1 Receptor (OpiateK), OPRK1 (gene 100135587) (UniProt P41144); assay: NVS_GPCR_gOpiateK: NovaScreen (NVS) G Protein-Coupled Receptor Assay for guinea pig Opioid, Kappa 1 Receptor (OpiateK) (AID 2283252);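 further: radioligand displacement from kappa opioid receptor in guinea pig cerebellar membranes; active means reduced radioligand binding relative to DMSO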
Outline: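 Cell-free tissue prep: guinea pig cerebellar membranes, radioligand displacement, 2 h incubation. Readout: filtration plus scintillation counting. Primary single-point 25 uM duplicate; actives retested in concentration series; DMSO negative control.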

[7] = biological target: rabbit Imidazoline 2 Central (I2C), CKB (gene 100009085) (UniProt P00567); assay: NVS_ENZ_rabI2C: NovaScreen (NVS) Enzymatic Assay for rabbit Imidazoline 2 Central (I2C) (AID 2283228)
Outline: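 Rabbit brain membranes, cell-free; readout by filter-based scintillation counting 1.5 hours after dosing, loss of signal vs DMSO. Initial duplicate test at 25 uM, then concentration-response with 50 uM top concentration.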

[8] = test system: guinea pig Muscarinic, Peripheral (Mperiperal) Receptor, Non-selective Binding, gene 100379235; assay: NVS_GPCR_gMPeripheral_NonSelective: NovaScreen (NVS) G Protein-Coupled Receptor Assay for guinea pig Muscarinic, Peripheral (Mperiperal) Receptor, Non-selective Binding (AID 2283250)
Outline: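 Screened in duplicate at 25 uM, hits retested in concentration series to 50 uM max, using bladder membrane radioligand displacement from guinea pig. Filtration and scintillation counting 1 h post-dose, fitted relative to DMSO.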

[9] = biological target: human Serotonin, 5-Hydroxytryptamine Receptor 5A (5HT5A), HTR5A (gene 3361) (UniProt P47898); assay: NVS_GPCR_h5HT5A: NovaScreen (NVS) G Protein-Coupled Receptor Assay for human Serotonin, 5-Hydroxytryptamine Receptor 5A (5HT5A) (AID 2283251)
Outline: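 Membranes from HEK293 cells, radioligand binding read by filtration and scintillation after 1 h. Single-concentration duplicate testing at 25 uM, then concentration-response for actives; positive-direction fitting relative to DMSO.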

[10] = biological target: human Serotonin, 5-Hydroxytryptamine Receptor 7 (5HT7), HTR7 (gene 3363) (UniProt P34969); assay: NVS_GPCR_h5HT7: NovaScreen (NVS) G Protein-Coupled Receptor Assay for human Serotonin, 5-Hydroxytryptamine Receptor 7 (5HT7) (AID 2283255);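 further: hits reduce specific radioligand binding relative to DMSO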
Outline: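 Filter-bound radioactivity counted after 1 h, with loss of specific radioligand binding fitted against DMSO. Membrane protein came from CHO cells expressing human 5HT7. Chemicals were tested first at 25 uM in duplicate, then in concentration series if active.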

[11] = biological target: rat Catechol-O-Methyl Transferase (COMT), Comt (gene 24267) (UniProt P22734); assay: NVS_ENZ_rCOMT: NovaScreen (NVS) Enzymatic Assay for rat Catechol-O-Methyl Transferase (COMT) (AID 2283235)
Outline: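 Rat dorsal striatum extract served as COMT source; product quantified by HPLC/spectrophotometry, read at 0 h after dosing. Primary single-concentration screen at 25 uM, followed by concentration series to a 50 uM maximum.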

[12] = biological target: bovine Dopamine Receptor (DR), Non-selective Binding, DRD1 (gene 281125) (UniProt Q95136); assay: NVS_GPCR_bDR_NonSelective: NovaScreen (NVS) G Protein-Coupled Receptor Assay for bovine Dopamine Receptor (DR), Non-selective Binding (AID 2283241)
Outline: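 Filter-based radioligand binding with bovine striatal membrane, incubated 1 h; DMSO as negative baseline. Initial duplicate single-point test at 25 uM preceded concentration series for actives.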

[13] = biological target: human Serotonin, 5-Hydroxytryptamine Receptor 2A (5HT2A), HTR2A (gene 3356) (UniProt P28223); assay: NVS_GPCR_h5HT2A: NovaScreen (NVS) G Protein-Coupled Receptor Assay for human Serotonin, 5-Hydroxytryptamine Receptor 2A (5HT2A) (AID 2283249)
Outline: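 Radioligand displacement on human cortex tissue extract, counted by filtration and scintillation 1.5 h post-dosing. Initial single-concentration screen at 25 uM in duplicate, concentration series in follow-up; DMSO as baseline.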

[14] = biological target: human Serotonin, 5-Hydroxytryptamine Receptor 6 (5HT6), HTR6 (gene 3362) (UniProt P50406); assay: NVS_GPCR_h5HT6: NovaScreen (NVS) G Protein-Coupled Receptor Assay for human Serotonin, 5-Hydroxytryptamine Receptor 6 (5HT6) (AID 2283253)
Outline: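 Filter scintillation counting of radioligand displacement from HEK293-expressed 5HT6, 1 hour post-dose, with loss of signal relative to DMSO. Single 25 uM duplicates first, with concentration series for confirmation.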

[15] = biological target: Adenosine receptor A1 (Bos taurus) (UniProt P28190); assay: NVS_GPCR_bAdoR_NonSelective: NovaScreen (NVS) G Protein-Coupled Receptor Assay for bovine Adenosine Receptor (AdoR), Non-selective Binding (AID 2283244)
Outline: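 Cell-free binding with membranes from bovine striatum: radioligand displaced by test chemical, read after 1 h by filtration and scintillation. Single-point 25 uM duplicate primary, 50 uM top concentration in follow-up curves, DMSO baseline.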

[16] = biological target: guinea pig Leukotriene D4 Receptor (LTD4), CYSLTR1 (gene 100135514) (UniProt Q2NNR5); assay: NVS_GPCR_gLTD4: NovaScreen (NVS) G Protein-Coupled Receptor Assay for guinea pig Leukotriene D4 Receptor (LTD4) (AID 2283248)
Outline: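 Guinea pig lung membrane preparation; bound radioligand measured by filter scintillation after 1 h, loss of signal versus DMSO marking displacement. Compounds tested at 25 uM in duplicate, hits retested to max 50 uM.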

[17] = biological target: rat Constitutive Nitric Oxide Synthase (CNOS), Nos1 (gene 24598) (UniProt P29476); assay: NVS_ENZ_rCNOS: NovaScreen (NVS) Enzymatic Assay for rat Constitutive Nitric Oxide Synthase (CNOS) (AID 2283236)
Outline: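 Single 25 uM duplicate screen, then concentration series to 50 uM for chemicals meeting threshold. Rat brain membrane-derived CNOS activity detected radiometrically by filtration and scintillation counting, 1 h after compound addition; DMSO as baseline.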

[18] = test system: bovine Histamine 1 Receptor (H1), gene 281231; assay: NVS_GPCR_bH1: NovaScreen (NVS) G Protein-Coupled Receptor Assay for bovine Histamine 1 Receptor (H1) (AID 2283246)
Outline: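 Hits from a 25 uM duplicate primary screen were retested in concentration series (top 50 uM); binding measured as scintillation-counted displacement of radioligand from bovine cerebellar membranes after 1 h, normalised to DMSO.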

Sequence of sheep Cyclooxygenase-1 (Cox1), PTGS1 (gene 443551) (P05979 whole entry, looked up): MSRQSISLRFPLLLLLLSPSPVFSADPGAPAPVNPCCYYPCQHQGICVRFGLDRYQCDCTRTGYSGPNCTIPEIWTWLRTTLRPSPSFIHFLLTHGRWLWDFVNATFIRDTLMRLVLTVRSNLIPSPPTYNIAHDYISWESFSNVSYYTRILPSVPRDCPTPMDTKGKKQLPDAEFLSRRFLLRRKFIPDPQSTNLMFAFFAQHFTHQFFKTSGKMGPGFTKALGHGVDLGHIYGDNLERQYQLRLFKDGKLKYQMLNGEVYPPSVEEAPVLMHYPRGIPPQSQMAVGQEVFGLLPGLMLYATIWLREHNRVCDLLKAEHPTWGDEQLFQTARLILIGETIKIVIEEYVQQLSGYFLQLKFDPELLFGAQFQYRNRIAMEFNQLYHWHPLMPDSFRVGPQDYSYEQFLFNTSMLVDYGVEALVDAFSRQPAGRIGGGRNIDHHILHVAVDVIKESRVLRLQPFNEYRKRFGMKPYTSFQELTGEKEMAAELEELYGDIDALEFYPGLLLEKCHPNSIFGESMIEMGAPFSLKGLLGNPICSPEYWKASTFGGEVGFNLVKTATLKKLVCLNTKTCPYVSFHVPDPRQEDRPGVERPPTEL
Sequence of Adenosine receptor A1 (Bos taurus) (P28190 whole entry, looked up): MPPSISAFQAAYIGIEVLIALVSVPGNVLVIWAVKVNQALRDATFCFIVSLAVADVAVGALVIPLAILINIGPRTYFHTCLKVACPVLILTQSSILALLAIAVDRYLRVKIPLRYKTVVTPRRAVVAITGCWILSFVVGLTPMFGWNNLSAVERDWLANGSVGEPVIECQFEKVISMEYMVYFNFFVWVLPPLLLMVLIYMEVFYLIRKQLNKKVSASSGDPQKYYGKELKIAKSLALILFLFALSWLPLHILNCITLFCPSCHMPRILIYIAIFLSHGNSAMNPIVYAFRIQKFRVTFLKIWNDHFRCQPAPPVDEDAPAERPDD
Sequence of bovine Dopamine Receptor (DR), Non-selective Binding, DRD1 (gene 281125) (Q95136 whole entry, looked up): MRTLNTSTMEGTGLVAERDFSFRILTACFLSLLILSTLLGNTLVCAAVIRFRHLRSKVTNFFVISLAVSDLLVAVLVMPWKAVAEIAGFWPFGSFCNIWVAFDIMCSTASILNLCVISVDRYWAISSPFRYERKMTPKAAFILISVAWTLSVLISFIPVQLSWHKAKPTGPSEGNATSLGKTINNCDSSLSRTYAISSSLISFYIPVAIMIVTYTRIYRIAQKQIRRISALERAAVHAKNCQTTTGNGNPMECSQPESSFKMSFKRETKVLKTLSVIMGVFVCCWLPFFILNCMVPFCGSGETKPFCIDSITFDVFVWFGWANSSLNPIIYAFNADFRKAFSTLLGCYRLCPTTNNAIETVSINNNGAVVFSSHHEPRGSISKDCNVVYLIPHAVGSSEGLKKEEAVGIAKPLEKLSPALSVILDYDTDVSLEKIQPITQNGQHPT
Sequence of human Vascular Endothelial Growth Factor Receptor 1 (VEGFR1), FLT1 (gene 2321) (P17948 whole entry, looked up): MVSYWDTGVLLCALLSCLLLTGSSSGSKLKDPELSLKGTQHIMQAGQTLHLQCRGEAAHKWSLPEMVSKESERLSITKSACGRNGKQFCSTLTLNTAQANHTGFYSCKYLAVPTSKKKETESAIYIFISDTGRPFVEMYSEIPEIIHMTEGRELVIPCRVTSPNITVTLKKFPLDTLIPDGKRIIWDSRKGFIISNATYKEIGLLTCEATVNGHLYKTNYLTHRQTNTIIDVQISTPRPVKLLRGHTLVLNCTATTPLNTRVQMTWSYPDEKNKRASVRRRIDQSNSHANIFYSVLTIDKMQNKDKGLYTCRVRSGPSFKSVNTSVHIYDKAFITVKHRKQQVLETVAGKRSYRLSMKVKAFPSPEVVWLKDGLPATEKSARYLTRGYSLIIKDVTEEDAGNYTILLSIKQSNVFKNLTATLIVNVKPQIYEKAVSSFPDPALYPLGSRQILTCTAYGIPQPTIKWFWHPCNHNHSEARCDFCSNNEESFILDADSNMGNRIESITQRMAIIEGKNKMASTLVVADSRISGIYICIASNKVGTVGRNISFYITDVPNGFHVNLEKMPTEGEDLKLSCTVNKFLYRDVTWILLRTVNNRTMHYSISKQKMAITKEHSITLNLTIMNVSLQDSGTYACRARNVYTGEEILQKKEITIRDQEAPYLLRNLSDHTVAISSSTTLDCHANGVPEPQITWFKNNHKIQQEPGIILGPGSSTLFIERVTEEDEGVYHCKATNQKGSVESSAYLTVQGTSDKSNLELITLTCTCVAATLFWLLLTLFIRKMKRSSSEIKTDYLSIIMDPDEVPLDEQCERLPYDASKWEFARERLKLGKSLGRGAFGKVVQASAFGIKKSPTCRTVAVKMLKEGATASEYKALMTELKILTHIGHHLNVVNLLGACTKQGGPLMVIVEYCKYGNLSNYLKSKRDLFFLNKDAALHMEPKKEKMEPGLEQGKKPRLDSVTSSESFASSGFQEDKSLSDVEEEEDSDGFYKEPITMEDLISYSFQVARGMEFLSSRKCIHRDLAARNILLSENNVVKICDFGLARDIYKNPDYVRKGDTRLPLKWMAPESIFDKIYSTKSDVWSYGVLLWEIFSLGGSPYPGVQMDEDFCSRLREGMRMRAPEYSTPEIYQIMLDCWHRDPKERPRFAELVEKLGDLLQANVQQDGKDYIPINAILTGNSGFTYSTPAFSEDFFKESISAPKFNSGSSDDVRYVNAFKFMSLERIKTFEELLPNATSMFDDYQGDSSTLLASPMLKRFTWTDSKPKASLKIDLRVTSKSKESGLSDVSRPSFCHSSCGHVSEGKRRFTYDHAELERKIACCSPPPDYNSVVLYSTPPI
Sequence of rabbit Imidazoline 2 Central (I2C), CKB (gene 100009085) (P00567 whole entry, looked up): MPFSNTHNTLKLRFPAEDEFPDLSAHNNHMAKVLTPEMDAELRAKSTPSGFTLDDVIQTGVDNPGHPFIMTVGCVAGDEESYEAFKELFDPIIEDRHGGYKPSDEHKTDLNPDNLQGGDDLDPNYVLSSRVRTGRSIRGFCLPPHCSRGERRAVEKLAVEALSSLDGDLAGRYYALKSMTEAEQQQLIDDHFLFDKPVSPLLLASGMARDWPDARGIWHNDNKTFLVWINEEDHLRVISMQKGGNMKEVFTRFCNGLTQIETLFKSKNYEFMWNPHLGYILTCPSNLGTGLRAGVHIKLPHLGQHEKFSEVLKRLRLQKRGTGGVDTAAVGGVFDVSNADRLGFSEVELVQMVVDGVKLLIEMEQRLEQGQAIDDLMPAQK
Sequence of human Serotonin, 5-Hydroxytryptamine Receptor 6 (5HT6), HTR6 (gene 3362) (P50406 whole entry, looked up): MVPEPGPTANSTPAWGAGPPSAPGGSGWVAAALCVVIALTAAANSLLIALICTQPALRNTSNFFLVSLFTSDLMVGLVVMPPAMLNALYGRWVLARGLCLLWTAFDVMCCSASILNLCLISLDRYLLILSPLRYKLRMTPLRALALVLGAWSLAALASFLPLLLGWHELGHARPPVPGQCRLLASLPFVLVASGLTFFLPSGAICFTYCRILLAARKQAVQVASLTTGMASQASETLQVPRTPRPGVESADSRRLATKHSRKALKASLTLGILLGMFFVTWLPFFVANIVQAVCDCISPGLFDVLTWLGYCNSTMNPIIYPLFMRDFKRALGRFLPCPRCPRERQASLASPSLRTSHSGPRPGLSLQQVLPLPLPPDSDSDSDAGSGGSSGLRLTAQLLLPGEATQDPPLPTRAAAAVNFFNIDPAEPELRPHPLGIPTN
Sequence of sheep Cyclooxygenase-2 (Cox2), PTGS2 (gene 443460) (P79208 whole entry, looked up): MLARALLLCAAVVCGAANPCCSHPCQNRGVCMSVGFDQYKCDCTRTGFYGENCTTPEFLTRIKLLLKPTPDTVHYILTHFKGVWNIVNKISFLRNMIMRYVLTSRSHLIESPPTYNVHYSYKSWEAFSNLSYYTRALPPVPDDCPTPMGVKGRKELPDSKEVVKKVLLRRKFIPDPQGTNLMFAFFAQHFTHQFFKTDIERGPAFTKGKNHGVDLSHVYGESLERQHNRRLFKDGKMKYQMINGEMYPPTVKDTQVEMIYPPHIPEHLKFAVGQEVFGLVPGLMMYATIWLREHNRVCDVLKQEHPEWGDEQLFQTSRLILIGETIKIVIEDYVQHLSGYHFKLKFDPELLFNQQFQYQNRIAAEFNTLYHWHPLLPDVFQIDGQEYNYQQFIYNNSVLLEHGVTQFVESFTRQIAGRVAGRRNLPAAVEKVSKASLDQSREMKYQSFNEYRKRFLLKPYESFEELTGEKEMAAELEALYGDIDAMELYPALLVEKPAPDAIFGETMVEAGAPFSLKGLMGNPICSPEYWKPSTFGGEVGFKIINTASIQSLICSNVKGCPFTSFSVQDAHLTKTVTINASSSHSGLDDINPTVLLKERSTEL
Sequence of human Adenosine A1 Receptor (AdoRA1), ADORA1 (gene 134) (P30542 whole entry, looked up): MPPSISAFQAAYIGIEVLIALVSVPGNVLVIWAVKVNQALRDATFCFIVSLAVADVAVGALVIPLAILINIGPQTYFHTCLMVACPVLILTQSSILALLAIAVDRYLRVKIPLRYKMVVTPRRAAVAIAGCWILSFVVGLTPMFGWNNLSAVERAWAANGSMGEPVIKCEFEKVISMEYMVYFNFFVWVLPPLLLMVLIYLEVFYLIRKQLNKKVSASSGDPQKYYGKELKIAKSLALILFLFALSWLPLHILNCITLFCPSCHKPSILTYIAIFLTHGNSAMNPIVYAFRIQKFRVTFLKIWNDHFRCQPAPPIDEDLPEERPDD
Sequence of guinea pig Opioid, Kappa 1 Receptor (OpiateK), OPRK1 (gene 100135587) (P41144 whole entry, looked up): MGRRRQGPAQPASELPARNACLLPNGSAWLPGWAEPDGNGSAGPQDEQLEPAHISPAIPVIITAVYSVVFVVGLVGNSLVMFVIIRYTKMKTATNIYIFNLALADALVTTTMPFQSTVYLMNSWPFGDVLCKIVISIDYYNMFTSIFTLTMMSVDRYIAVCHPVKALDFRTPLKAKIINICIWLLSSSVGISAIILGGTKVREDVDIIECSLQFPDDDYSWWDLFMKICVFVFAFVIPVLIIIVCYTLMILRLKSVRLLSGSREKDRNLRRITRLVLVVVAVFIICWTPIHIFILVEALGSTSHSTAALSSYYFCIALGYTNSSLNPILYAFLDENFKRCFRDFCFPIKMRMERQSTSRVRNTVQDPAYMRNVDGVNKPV

COc1ccc(-n2nc(C(F)F)cc2-c2ccc(S(C)=O)cc2)cc1 (stereo unspecified)
AC50 [1]: 0.478 µM (active)
AC50 [2]: 5.7 µM (active)

CC[C@H](C)C(=O)O[C@H]1C[C@@H](C)C=C2C=C[C@H](C)[C@H](CC[C@@H]3C[C@@H](O)CC(=O)O3)[C@H]21
outcome [3]: inactive
outcome [4]: inactive
AC50 [1]: 8.83 µM (active)
AC50 [5]: 34.3 µM (active)

Cn1c(=O)cc(Oc2ccc(F)cc2F)c2cnc(NCC(C)(C)O)nc21
AC50 [3]: 29.9 µM (active)
outcome [6]: inactive

Nc1ccc(Nc2ccccc2)cc1
AC50 [7]: 4.76 µM (active)
outcome [8]: inactive
AC50 [9]: 11.3 µM (active)
AC50 [6]: 20.6 µM (active)
outcome [2]: inactive
AC50 [10]: 7.22 µM (active)

CC(C)CCO
outcome [11]: inactive

CCOC(=O)c1ccc(C2CCC(NC[C@H](O)COc3ccc(O)c(NS(C)(=O)=O)c3)CC2)cc1 (stereo partly specified)
AC50 [7]: 23.4 µM (active)
AC50 [1]: 8.48 µM (active)
AC50 [5]: 15.2 µM (active)
AC50 [12]: 1.24 µM (active)
AC50 [13]: 23.4 µM (active)
AC50 [8]: 23.4 µM (active)
AC50 [14]: 13 µM (active)
outcome [2]: inactive
AC50 [10]: 6.12 µM (active)

CCOc1cccc(-n2cc(C(=O)N3CCN(c4cc(C(=O)O)c5ccccc5c4)CC3)nc2-c2ccc(C)cc2)c1
AC50 [1]: 6.87 µM (active)
outcome [15]: inactive
AC50 [16]: 19.8 µM (active)
AC50 [9]: 34 µM (active)
AC50 [2]: 14.3 µM (active)
AC50 [10]: 23.8 µM (active)

O=c1[nH]c2ccc(S(=O)CCN3CCC(Cc4ccc(F)cc4)CC3)cc2o1 (stereo unspecified)
AC50 [7]: 6.76 µM (active)
outcome [17]: inactive
AC50 [12]: 6.78 µM (active)
AC50 [18]: 3.91 µM (active)
AC50 [13]: 2.59 µM (active)
outcome [6]: inactive
AC50 [10]: 0.534 µM (active)

Cc1ccc(C)c(O)c1
outcome [1]: inactive
outcome [5]: inactive
outcome [15]: inactive

CC(O)CN(CCN(CC(C)O)CC(C)O)CC(C)O (stereo unspecified)
outcome [4]: inactive

O=C(O)c1cc(N=Nc2ccc(S(=O)(=O)Nc3ccccn3)cc2)ccc1O
outcome [3]: inactive
outcome [4]: inactive

CCCN(C1CCN(C(=O)C2CCNCC2)CC1)[C@@H]1CCc2ccc(OC)cc2C1
AC50 [12]: 8.91 µM (active)
AC50 [18]: 11.6 µM (active)

CCn1nc(Cc2ccccc2)cc1C1CCN(C[C@H]2C[C@H](N(C)[C@@H](C(=O)O)C(C)C)C[C@@H]2c2cccc(F)c2)CC1
AC50 [12]: 18.6 µM (active)

Cn1c(=O)c2c(ncn2C)n(C)c1=O
AC50 [15]: 25 µM (active)

CCc1cc(SCc2sc(-c3ccc(C(F)(F)F)cc3)nc2CN2CCN(c3ccc(OC)cc3)CC2)ccc1OCC(=O)O
outcome [16]: inactive
AC50 [14]: 37.3 µM (active)

O=P(OC(CCl)CCl)(OC(CCl)CCl)OC(CCl)CCl
outcome [14]: inactive

COCCOc1cc2cc(C(=O)NC3CCN(C(C)C)CC3)n(CC(=O)Nc3ccc(Cl)cn3)c2cn1
outcome [2]: inactive
